# Results as given in PubChem BioAssay (NCI).
# About 79,000 compounds went through this panel and 15% of them were active in at least one assay; those are over-represented in the sample as a whole. Unmarked numbers belong to inactive results. Calls of active or inactive are those of the source. Cut-off read from the data, not from the text of the source: active = growth inhibition above about 70%; inactive = the rest.
# Columns and labels:
# [1] = NCI Yeast Anticancer Drug Screen. Data for the rad50 strain (AID 155);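 note: 0% = growth of vehicle-only cultures of the same strain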; details: S. cerevisiae rad50 strain growth inhibition, stronger effect = higher value
# Summary of the method: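 Yeast carrying a defined DNA repair defect were exposed to test compounds, and growth was compared with vehicle-treated controls to give percent inhibition.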
# [2] = NCI Yeast Anticancer Drug Screen. Data for the mec2-1 strain (AID 157); details: S. cerevisiae mec2-1 strain, stronger effect = higher value
# Summary of the method: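 Each compound was tested on mec2-1 yeast, a strain altered in DNA damage repair or cell cycle control. Growth inhibition is reported relative to vehicle.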
# [3] = NCI Yeast Anticancer Drug Screen. Data for the sgs1 mgt1 strain (AID 161);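 note: 0% = growth of cultures given vehicle only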; details: S. cerevisiae sgs1 mgt1 strain, stronger effect = higher value
# Summary of the method: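 Read-out: growth inhibition vs vehicle controls. Cells: mutant yeast strain deficient in DNA damage repair.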
# [4] = NCI Yeast Anticancer Drug Screen. Data for the cln2 rad14 strain (AID 165);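 note: 0% = growth equal to vehicle treated cultures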; details: S. cerevisiae cln2 rad14 strain, stronger effect = higher value
# Summary of the method: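 Test compounds were added to cln2 rad14 yeast cultures; inhibition of growth was then determined by comparison with vehicle treatment.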
# [5] = NCI Yeast Anticancer Drug Screen. Data for the bub3 strain (AID 167); details: S. cerevisiae bub3 mutant strain, stronger effect = higher value
# Summary of the method: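 Compounds were applied to a genetically altered yeast strain carrying a cell-cycle control defect. Growth inhibition was scored against vehicle-treated controls.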
# [6] = NCI Yeast Anticancer Drug Screen. Data for the mlh1 rad18 strain (AID 175); details: S. cerevisiae mlh1 rad18 strain growth inhibition, stronger effect = higher value
# Summary of the method: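 Inhibition values reflect reduced growth of mutant yeast versus vehicle-treated controls following compound exposure; the mutations affect DNA damage repair.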
# [7] = at 5.0 µM (retest, dose inferred, filed as 0.5)
# [8] = at 50.0 µM (retest, dose inferred, filed as 5.0)
SMILES,"growth inhibition [1, 7] [%]","growth inhibition [1, 8]",growth inhibition ([1]; at 50.0 µM),"growth inhibition [2, 7] [%]","growth inhibition [2, 8]",growth inhibition ([2]; at 50.0 µM),"growth inhibition [3, 7] [%]","growth inhibition [3, 8]",growth inhibition ([3]; at 50.0 µM),"growth inhibition [4, 7] [%]","growth inhibition [4, 8]",growth inhibition ([4]; at 50.0 µM),"growth inhibition [5, 7] [%]","growth inhibition [5, 8]",growth inhibition ([5]; at 50.0 µM),"growth inhibition [6, 7] [%]","growth inhibition [6, 8]",growth inhibition ([6]; at 50.0 µM)
CCn1c2ccccc2c2ccc(N=Nc3ccc(N(C)C)cc3)cc21,34,92% (active),77% (active),19,94% (active),78.5% (active),6,92% (active),79.5% (active),15,84% (active),85.7% (active),10,92% (active),82.3% (active),18,93% (active),83.4% (active)
O=C(CC(=O)c1ccncc1)c1ccccc1,7,96% (active),97.2% (active),7,90% (active),94.7% (active),1,93% (active),97% (active),-16,96% (active),93.8% (active),-1,98% (active),97.6% (active),0,99% (active),98% (active)
O=C(C[N+]1(CCc2ccccc2)CCOCC1)c1ccc(-c2ccccc2)cc1,2,52%,79.3% (active),19,71% (active),92.5% (active),-5,93% (active),96.7% (active),-5,34%,98.4% (active),-2,66%,92.8% (active),12,93% (active),98.2% (active)
N#C/C(=C1C=C/C(=N/O)C=C/1Cl)c1ccccc1,-3,-7%,21.7%,-7,4%,24.3%,4,36%,51.9%,-15,6%,69.5%,5,18%,28.1%,-11,10%,26.4%
CCCCCN(CCC)CCCCCCCCCN1CCCc2cc(OC)ccc21,-8,-2%,97.3% (active),-6,-7%,97.7% (active),2,2%,62.9%,-7,-10%,97% (active),-4,-3%,91% (active),-5,-5%,98% (active)
